This passage reports Euclidean distance results from the supplement of paper PMC10127200.

Where a name gives a salt, the structure may show the parent alone.

Common to all, as to test: Euclidean distance of Cell Painting phenotypic profile (signed KS, 77 features) to DMSO centroid (dimensionless distance); 5 or 10 uM (library dependent); higher = stronger phenotypic change vs DMSO (phenoactivity)
Details in all cases: 48 h

In one assay the test system is 786-O. The essentials: (§1)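 Five cancer lines, together with a healthy fibroblast line, received library compounds for 48 h at a library-dependent 10 or 5 uM and 0.1% DMSO final. Harmony then derived 77 features from confocal 20X images (9 fields/well) of the stained cells, scoring each as a signed Kolmogorov-Smirnov statistic against same-plate vehicle wells. After plate-position correction, correlation weighting and replicate averaging at the top dose, phenoactivity was taken as each profile's Euclidean distance to the median vehicle profile.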

Another assay deals with A549. The essentials:
as §1

The next assay deals with DU145. The essentials:
as §1

The next assay deals with FB. The essentials:
as §1

The next assay concerns HEPG2. Put shortly: as §1
For another assay, the system named is OVCAR4. Put shortly:
as §1

`CN1CCCN=C1/C=C/c1cccc(O)c1` [Oxantel Pamoate]: the Euclidean distance amounted to 0.869 in the assay with 786-O; 0.907 in the assay on A549; 0.598 in the assay on DU145; 0.7 in the assay on FB; 0.882 in the assay on HEPG2; 0.824 with OVCAR4.
With `CC(=O)[C@]1(O)Cc2c(O)c3c(c(O)c2[C@@H](O[C@H]2C[C@H](N)[C@H](O)[C@H](C)O2)C1)C(=O)c1ccccc1C3=O` [Idarubicin HCl], the Euclidean distance in the assay on 786-O was determined as 5.7; in the assay on A549, 4.85; in the assay with DU145, 4.5; with FB it was 4.44; in the assay with HEPG2, 5.24; in the assay on OVCAR4, 6.18.
In the case of `CCCCN1CCCC[C@H]1C(=O)Nc1c(C)cccc1C` [Levobupivacaine HCl], the Euclidean distance worked out at 1.01 in the assay with 786-O; 1.33 with A549; 0.6 in the assay with DU145; 0.871 in the assay with FB; 0.852 with HEPG2; 1.49 in the assay on OVCAR4.
Turning to `Nc1c(CC(=O)O)cccc1C(=O)c1ccc(Br)cc1` [Bromfenac Sodium], the Euclidean distance came out at 1.21 in the assay on 786-O; 1.01 in the assay on A549; 0.957 in the assay with DU145; 1.42 with FB; 0.3 in the assay with HEPG2; 1.75 in the assay with OVCAR4.
For `Nc1nc2n[nH]nc2c(=O)[nH]1` [Azaguanine-8], the Euclidean distance came to 1.55 with 786-O; 0.834 in the assay on A549; 0.699 in the assay on DU145; 1.27 in the assay on FB; 1.17 in the assay on HEPG2; 0.737 in the assay on OVCAR4.
As to `Cc1cccc(C)c1NC(=O)c1cc(S(N)(=O)=O)c(Cl)cc1O` [Xipamide], the Euclidean distance in the assay with 786-O is 1.51; in the assay with A549, 0.665; in the assay with DU145 it was 0.648; in the assay with FB, 1.08; in the assay on HEPG2 it was 0.576; in the assay with OVCAR4, 1.08.
In the case of `OCc1ccccc1` [Benzyl alcohol], the Euclidean distance in the assay with 786-O amounted to 1.29; in the assay with A549, 0.876; in the assay on DU145, 0.897; in the assay on FB, 1.21; with HEPG2 it was 1.52; with OVCAR4 it was 1.19.
As to `O=C1c2ccccc2C(=O)c2c1ccc(O)c2O` [Alizarin], the Euclidean distance turned out to be 1.65 in the assay on 786-O; 1.45 in the assay with A549; 1.35 in the assay on DU145; 1.58 with FB; 1.48 in the assay on HEPG2; 1.07 in the assay with OVCAR4.
For `CCC(=O)O[C@@H]1CC(=O)O[C@H](C)C/C=C/C=C/[C@H](O)[C@H](C)C[C@H](CC=O)[C@H](O[C@@H]2O[C@H](C)[C@@H](O[C@H]3C[C@@](C)(O)[C@@H](OC(=O)CC)[C@H](C)O3)[C@H](N(C)C)[C@H]2O)[C@H]1OC` [Midecamycin], the Euclidean distance in the assay on 786-O stood at 0.98; in the assay with A549, 1.59; with DU145 it was 0.874; with FB it was 1.31; in the assay on HEPG2, 1.08; in the assay with OVCAR4, 1.07.
Turning to `C[C@]12CCC(=O)C=C1CC[C@@H]1[C@@H]2[C@@H](O)C[C@@]2(C)[C@H]1CC[C@]2(O)C(=O)CO` [Hydrocortisone], the Euclidean distance in the assay with 786-O stood at 0.925; in the assay on A549, 1.63; with DU145 it was 2.09; with FB, 1.56; with HEPG2, 0.62; in the assay with OVCAR4 it was 2.31.
`CN[C@H](CC(C)C)C(=O)N[C@H]1C(=O)N[C@@H](CC(N)=O)C(=O)N[C@H]2C(=O)N[C@H]3C(=O)N[C@H](C(=O)N[C@H](C(=O)O)c4cc(O)cc(O)c4-c4cc3ccc4O)[C@H](O)c3ccc(c(Cl)c3)Oc3cc2cc(c3O[C@@H]2O[C@H](CO)[C@@H](O)[C@H](O)[C@H]2O[C@H]2C[C@](C)(N)[C@H](O)[C@H](C)O2)Oc2ccc(cc2Cl)[C@H]1O` [Vancomycin HCl]: the Euclidean distance worked out at 0.545 in the assay with 786-O; 0.761 with A549; 0.862 in the assay with DU145; 0.465 in the assay on FB; 0.611 with HEPG2; 0.795 in the assay on OVCAR4.
Regarding `CCCc1nc(C(C)(C)O)c(C(=O)O)n1Cc1ccc(-c2ccccc2-c2nnn[nH]2)cc1` [Olmesartan], the Euclidean distance was found to be 1.21 in the assay on 786-O; 0.9 with A549; 1.57 with DU145; 0.802 with FB; 0.353 in the assay with HEPG2; 1.32 in the assay with OVCAR4.
Regarding `Nc1ccc(S(=O)(=O)Nc2ncccn2)cc1` [Sulfadiazine], the Euclidean distance came to 1.39 with 786-O; 0.735 with A549; 1.5 with DU145; 1.03 in the assay on FB; 2.25 with HEPG2; 1.43 in the assay on OVCAR4.
In the case of `CO[C@H]1C[C@@H]2CC[C@@H](C)[C@@](O)(O2)C(=O)C(=O)N2CCCC[C@H]2C(=O)O[C@H]([C@H](C)C[C@@H]2CC[C@@H](OP(C)(C)=O)[C@H](OC)C2)CC(=O)[C@H](C)/C=C(\C)[C@@H](O)[C@@H](OC)C(=O)[C@H](C)C[C@H](C)/C=C/C=C/C=C/1C` [Ridaforolimus (Deforolimus. MK-8669)], the Euclidean distance with 786-O worked out at 2.74; with A549 it was 1.98; with DU145 it was 1.3; in the assay with FB it was 2.88; in the assay on HEPG2 it was 1.37; with OVCAR4, 2.04.
With `Cc1ccc(-c2ccc(C)cn2)nc1` [Abametapir], the Euclidean distance with 786-O came to 1.7; with A549 it was 1.07; in the assay with DU145 it was 0.964; in the assay with FB, 1.34; in the assay on HEPG2, 1.61; with OVCAR4, 0.964.
In the case of `O=C(/C=C/c1cccc(S(=O)(=O)Nc2ccccc2)c1)NO` [Belinostat (PXD101)], the Euclidean distance in the assay on 786-O is 1.71; in the assay on A549, 2.39; with DU145 it was 2.38; in the assay with FB, 1.82; with HEPG2 it was 1.99; with OVCAR4, 1.12.
As to `Clc1ccc(C(c2ccccc2Cl)C(Cl)Cl)cc1` (stereo unspecified) [Mitotane], the Euclidean distance was determined as 0.994 with 786-O; 0.919 in the assay with A549; 1.27 in the assay with DU145; 1.79 with FB; 1.84 in the assay on HEPG2; 1.45 with OVCAR4.
In the case of `NC(=O)[C@@H]1CCCN1C(=O)[C@H](Cc1c[nH]cn1)NC(=O)[C@@H]1CCC(=O)N1` [Protirelin], the Euclidean distance with 786-O came to 1.34; with A549, 0.937; in the assay on DU145, 0.758; in the assay with FB it was 1.31; with HEPG2, 0.44; in the assay on OVCAR4, 0.947.
Turning to `Nc1ccc(O)c(C(=O)O)c1` [Mesalamine], the Euclidean distance was determined as 1.49 in the assay with 786-O; 0.636 with A549; 2.08 in the assay on DU145; 1.06 with FB; 0.538 in the assay on HEPG2; 1.24 with OVCAR4.
For the compound `Cc1cc(Nc2nc(N[C@@H](C)c3ccc(F)cc3)c(C#N)cc2F)n[nH]1`, the Euclidean distance in the assay on 786-O was found to be 3.5; in the assay on A549 it was 3.48; in the assay on DU145 it was 2.73; with FB, 2.42; with HEPG2, 2.18; with OVCAR4, 2.77.
As to `C=C1/C(=C\C=C2/CCC[C@]3(C)[C@@H]([C@H](C)CCCC(C)C)CC[C@@H]23)C[C@@H](O)C[C@@H]1O` [Alfacalcidol], the Euclidean distance in the assay with 786-O is 2.68; in the assay with A549, 1.49; in the assay on DU145 it was 6.28; with FB, 1.73; with HEPG2 it was 0.811; with OVCAR4, 1.5.
